Test results reported in the supplement of paper PMC10037445.
In all, about 2,900 compounds were measured (“NF-kB SEAP reporter activity, fold change vs agonist alone”: median about 0.99, highest 2% from about 2.6 on). This excerpt belongs to a sample that is enriched for the highest values.

Columns and labels:
RAW-Dual [1] = assay: NF-kB SEAP reporter activity, fold change vs agonist alone; higher = enhanced NF-kB activity; settings: cytotoxicity flag (confluency mask): not cytotoxic
In short: (§1)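 Supernatant from RAW-Dual macrophages was read after 20 hours for IRF by QuantiLuc luminescence and for NF-κB by QuantiBlue absorbance at 620 nm. The cells (50,000 cells/well in DMEM, 384-well plates, 37 °C, 5% CO2) had received 50 nL of library stock by pin tool and, 1 h later, a PRR agonist. Reporter activity is expressed relative to agonist-alone wells as fold change, and wells were flagged cytotoxic if IncuCyte confluency was under 70% of agonist controls in both mask sets.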

RAW-Dual [2] = assay: NF-kB SEAP reporter activity, fold change vs agonist alone; cytotoxicity flag (confluency mask): not cytotoxic; higher = enhanced NF-kB activity
In short: as §1

[3] = library stock concentration (final ~1000-fold dilution): 10 mM, agonist: Imiquimod (TLR7) […]
[4] = library stock concentration (final ~1000-fold dilution): 10 mM, agonist: MPLA (TLR4) […]
[5] = agonist: ODN 1826 (TLR9) 0.5 ug/mL
[6] = agonist: Pam2CSK4 (TLR2/6) 0.1 ug/mL
[7] = agonist: Pam3CSK4 (TLR2/1) 0.1 ug/mL

COC(C)Cn1c(=O)n(C)c2cnc3ccc(-c4cncc(C(C)(C)O)c4)cc3c21 (configuration not stated)
NF-kB SEAP reporter activity (RAW-Dual [1]; [3]): 0.865
NF-kB SEAP reporter activity (RAW-Dual [1]; [4]): 1.85

COC(C)Cn1c(=O)n(C)c2cnc3ccc(-c4cncc(C(C)(C)O)c4)cc3c21 (configuration not stated) (library stock concentration (final ~1000-fold dilution): 10 mM)
NF-kB SEAP reporter activity (RAW-Dual [2]; agonist: LPS (TLR4) 0.1 ug/mL): 1.84
NF-kB SEAP reporter activity (RAW-Dual [2]; [5]): 1.26
NF-kB SEAP reporter activity (RAW-Dual [2]; [6]): 0.476
NF-kB SEAP reporter activity (RAW-Dual [2]; [7]): 1.03

CC(=O)c1c(C)c2cnc(Nc3ccc(N4CCNCC4)cn3)nc2n(C2CCCC2)c1=O.O=S(=O)(O)CCO
NF-kB SEAP reporter activity (RAW-Dual [1]; library stock concentration (final ~1000-fold dilution): 10 mM water, agonist: Imiquimod (TLR7) […]): 0.674
NF-kB SEAP reporter activity (RAW-Dual [1]; library stock concentration (final ~1000-fold dilution): 10 mM water, agonist: MPLA (TLR4) […]): 1.09

CC(=O)c1c(C)c2cnc(Nc3ccc(N4CCNCC4)cn3)nc2n(C2CCCC2)c1=O.O=S(=O)(O)CCO (library stock concentration (final ~1000-fold dilution): 10 mM water)
NF-kB SEAP reporter activity (RAW-Dual [2]; agonist: LPS (TLR4) 0.1 ug/mL): 1.71
NF-kB SEAP reporter activity (RAW-Dual [2]; [5]): 0.449
NF-kB SEAP reporter activity (RAW-Dual [2]; [6]): 0.752
NF-kB SEAP reporter activity (RAW-Dual [2]; [7]): 1.29

CCC(Nc1ncnc2[nH]cnc12)c1nc2cccc(F)c2c(=O)n1-c1ccccc1 (configuration not stated) (library stock concentration (final ~1000-fold dilution): 10 mM)
NF-kB SEAP reporter activity (RAW-Dual [2]; agonist: LPS (TLR4) 0.1 ug/mL): 1.27
NF-kB SEAP reporter activity (RAW-Dual [2]; [5]): 1.08
NF-kB SEAP reporter activity (RAW-Dual [2]; [6]): 0.969
NF-kB SEAP reporter activity (RAW-Dual [2]; [7]): 0.843

CCC(Nc1ncnc2[nH]cnc12)c1nc2cccc(F)c2c(=O)n1-c1ccccc1 (configuration not stated)
NF-kB SEAP reporter activity (RAW-Dual [1]; [3]): 0.75
NF-kB SEAP reporter activity (RAW-Dual [1]; [4]): 0.952

CC(NC(=O)c1ncnc(N)c1Cl)c1ncc(C(=O)Nc2cc(C(F)(F)F)c(Cl)cn2)s1 (configuration not stated) (library stock concentration (final ~1000-fold dilution): 10 mM)
NF-kB SEAP reporter activity (RAW-Dual [2]; agonist: LPS (TLR4) 0.1 ug/mL): 0.632
NF-kB SEAP reporter activity (RAW-Dual [2]; [5]): 0.495
NF-kB SEAP reporter activity (RAW-Dual [2]; [6]): 0.383
NF-kB SEAP reporter activity (RAW-Dual [2]; [7]): 0.417

CC(NC(=O)c1ncnc(N)c1Cl)c1ncc(C(=O)Nc2cc(C(F)(F)F)c(Cl)cn2)s1 (configuration not stated)
NF-kB SEAP reporter activity (RAW-Dual [1]; [3]): 0.623
NF-kB SEAP reporter activity (RAW-Dual [1]; [4]): 0.876

O=C1C(Cc2ccc(O)cc2)N2C(=O)CCN(C(=O)NCc3ccccc3)C2CN1Cc1cccc2ccccc12 (configuration not stated)
NF-kB SEAP reporter activity (RAW-Dual [1]; [3]): 1.45
NF-kB SEAP reporter activity (RAW-Dual [1]; [4]): 2.26

O=C1C(Cc2ccc(O)cc2)N2C(=O)CCN(C(=O)NCc3ccccc3)C2CN1Cc1cccc2ccccc12 (configuration not stated) (library stock concentration (final ~1000-fold dilution): 10 mM)
NF-kB SEAP reporter activity (RAW-Dual [2]; agonist: LPS (TLR4) 0.1 ug/mL): 3.72
NF-kB SEAP reporter activity (RAW-Dual [2]; [5]): 1.08
NF-kB SEAP reporter activity (RAW-Dual [2]; [6]): 0.484
NF-kB SEAP reporter activity (RAW-Dual [2]; [7]): 0.63

CNCCN1CCC(OCc2ccccc2)CC1.Cl.Cl (library stock concentration (final ~1000-fold dilution): 10 mM)
NF-kB SEAP reporter activity (RAW-Dual [2]; agonist: LPS (TLR4) 0.1 ug/mL): 1.03
NF-kB SEAP reporter activity (RAW-Dual [2]; [5]): 1.45
NF-kB SEAP reporter activity (RAW-Dual [2]; [6]): 0.877
NF-kB SEAP reporter activity (RAW-Dual [2]; [7]): 1.53

CNCCN1CCC(OCc2ccccc2)CC1.Cl.Cl
NF-kB SEAP reporter activity (RAW-Dual [1]; [3]): 1.55
NF-kB SEAP reporter activity (RAW-Dual [1]; [4]): 0.921

CC1OC(OC2C(Oc3cc(O)c(C(=O)CCc4ccc(O)cc4)c(O)c3)OC(CO)C(O)C2O)C(O)C(O)C1O (configuration not stated)
NF-kB SEAP reporter activity (RAW-Dual [1]; [3]): 0.957
NF-kB SEAP reporter activity (RAW-Dual [1]; [4]): 1.03

CC1OC(OC2C(Oc3cc(O)c(C(=O)CCc4ccc(O)cc4)c(O)c3)OC(CO)C(O)C2O)C(O)C(O)C1O (configuration not stated) (library stock concentration (final ~1000-fold dilution): 10 mM)
NF-kB SEAP reporter activity (RAW-Dual [2]; agonist: LPS (TLR4) 0.1 ug/mL): 0.867
NF-kB SEAP reporter activity (RAW-Dual [2]; [5]): 0.991
NF-kB SEAP reporter activity (RAW-Dual [2]; [6]): 0.784
NF-kB SEAP reporter activity (RAW-Dual [2]; [7]): 1.06
